# FBPA coupling cs = counter-screen for Giardia aldolase inhibitors: coupling enzyme system | coupling enzyme system counterscreen, AmpLite Red fluorescence | activity change, negative = inhibition, % at 58.2 µM, hits read low | 290,000 compounds, 0.67% hits; in the data active = activity change below about -30%
#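 Coupling enzymes only (glyceraldehyde-3-phosphate) + compound, at 57.5 uM final, 10 min RT; add substrate/coupling/AmpLite Red mix, 20 min RT; fluorescence ex 525/em 598 nm. Actives flag coupling-system interference.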
# Sfp inh = blocks B. subtilis Sfp PPTase activity; Q9F4F7; Biochemical Sfp PPTase activity, qHTS; Potency, µM, for inactives: largest response in the series, negative = inhibition, hits mostly inhibitors; 310,000 compounds, 3.5% hits; AID 1490;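 note: the enzyme is Sfp with the accession as filed and its product quenches rhodamine fluorescence; potency is the fitted concentration of half-maximal effect; 0% = enzyme reaction without inhibitor and -100% = no enzyme wells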
#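 Compounds were incubated with enzyme (final 15 nM) for 15 min at room temperature before substrate addition started the reaction. Fluorescence at 525 nm excitation, 598 nm emission was recorded immediately and after 30 minutes.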
# Giardia kill = Giardia lamblia killing; Giardia lamblia trophozoite viability; activity change, % at 7.66 µM, hits read low; 340,000 compounds, 0.15% hits; in the data active = activity change below about -80%; inconclusive = between about -30% and that limit;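 note: parasites exposed to compound for two days anaerobically before the ATP read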
#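 Media and compound were dispensed first, then trophozoites at 100 cells/well; plates sat 48 hrs at 37 deg C without oxygen before ATP luminescence reagent was added and read after 15-30 min at room temperature.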
# ELG1 DNA repair = blocks ELG1-dependent DNA repair in HEK293T cells | 330,000 compounds, 2.3% hits | HEK293T ELG1-luciferase reporter, luminescence, 16 h; DNA damage induced by 5-fluorouridine | Potency, µM (highest dose often 46.1 µM), for inactives: at the highest dose activity change, negative = inhibition, hits mostly inhibitors; note: potency is the fitted concentration of half-maximal effect; nearly all actives have a fitted effect of over 55% in size
#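 DMSO vehicle served as the neutral condition. Each well held 2,000 cells given 5-fluorouridine plus compound; after 16 hr at 37 °C/5% CO2, ONE-Glo was added and luciferase measured 30 min later.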
# Numbers without * were called inactive; ? = inconclusive; nt = no result shown; ! = not active in a repeat. A selection: hits, their analogues and other compounds. The true share with any hit is near 5.5%. Unless noted, calls come from the whole dose curve; as a rule, active = well fitted curve in the direction sought with a large enough effect; inconclusive = small, poorly fitted or top-dose-only effect, or another doubt; inactive = no such curve, though single readings can be large; an effect the other way counts as inactive or inconclusive. Unless noted, % is set by controls: 0 for no effect and ±100 for the full control effect.
SMILES,FBPA coupling cs,Sfp inh,Giardia kill,ELG1 DNA repair
CCN1c2ccccc2N(C)C1(C)c1ccccc1 (stereo not given),-53*,32µM*,20,?
COc1cc2c(cc1OC)-c1cc3nc4ccccc4nc3n1C(C)(C)C2,-3,?,nt,nt
COc1cc(/C=C2/C(=O)N(c3ccc(Br)cc3)N=C2C)cc(OC)c1OC,3,?,-8,0%
Cc1ccc(NC(=S)Nc2cccc3ccccc23)cc1,-7,-27%,9,?
CC(C)CN1CCN(CCCOC(=O)Nc2cccc3ccccc23)CC1C (stereo not given),nt,nt,3,nt
Cc1ccc(CNC(=O)C2CCN(S(=O)(=O)c3cccs3)CC2)o1,2,18µM*,-9,2%
CCN(CC)C(=S)SSC(=S)N(CC)CC,1,3.5µM*!,-24,?
COc1ccc(C(=O)NNC(=O)c2ccccc2[N+](=O)[O-])cc1,1,19%,-7,?
CC(/C=N/NC(=O)c1cc(-c2cccnc2)nc2c1c(C)nn2-c1ccccc1)=C\c1ccccc1,1,23%,-6,5.8µM*
COc1cc(CNc2ccc3[nH]c(=O)[nH]c3c2)cc(Br)c1OCC(=O)NC(C)(C)C,-3,-10%,2,?
CN(C(=S)Nc1ccc(SC(F)F)cc1)c1ccc(O)cc1,-34*,32µM*,-25,-12%
COc1ccc(-c2noc(CCC(=O)NC3CCCCCC3)n2)cc1,1,9%,1,0%
CCCCC1=CC2=CC(=O)C(C)(OC(=O)C3CCCC3)C(=O)C2=CO1 (stereo not given),-3,71µM*!,-1,14%
c1ccc(-c2csc(Nc3cccnc3)n2)cc1,0,32µM*,4,?
COc1ccc(N2CCN(c3ncnc4c3[nH]c3ccccc34)CC2)cc1,0,-12%,2,nt
COC(=O)c1ccc(CSc2ccc3nnc(-c4ccccn4)n3n2)o1,-3,40µM*,-3,2%
CCc1c(C)nc2cc(-c3ccc(OC)c(OC)c3)nn2c1N1CCC(C)CC1,nt,4%,20,?
COc1ccc(-n2nc(C(=O)N3CCN(c4ccc(F)cc4)CC3)c3ccccc3c2=O)c(OC)c1,-5,10%,-11,9.2µM*
O=C1NN(c2cccc(Br)c2)C(=O)/C1=C\c1ccccc1,1,79µM*,-9,8%
CC(=O)NC1C(OCCOc2ccc(Cl)cc2Cl)OC(COC(C)=O)C(OC(C)=O)C1OC(C)=O (stereo not given),0,15%,1,-24%
Cc1ccc(NC(=O)CSc2nn(-c3ccccc3)c(=S)s2)cc1S(=O)(=O)N(C)C,1,8%,-4,23µM*
Cc1ccc(Nc2nc(N3CCOCC3)nc(N3CCOCC3)n2)cc1,-7,5%,14,?
Cc1ccc(-c2nnc(SCC(=O)Nc3ccc4c(c3)oc3ccccc34)n2C)c(Cl)c1,0,5%,-14,18µM*
Cc1ccc(N=C2NC(=O)CS2)cc1,2,19%,1,4%
N#CC1=C2SCN(c3ccccc3)CN2C(=O)CC1c1ccccc1Cl (stereo not given),-11,1µM*,2,3%
SMILES,FBPA coupling cs,Sfp inh,Giardia kill,ELG1 DNA repair
Cc1ccc(C)c2[nH]c(=O)c(C(c3nnnn3CCc3ccccc3)N3CCOCC3)cc12 (stereo not given),0,7%,7,-10%
O=c1oc2ccc3ccccc3c2cc1-c1nc2c(s1)CCc1ccccc1-2,nt,nt,36,nt
O=C(CSc1ccc(F)cc1)NCC1(N2CCOCC2)CCCCC1,nt,nt,3,-1%
O=C(O)C1C2C=CC(CC2)C1C(=O)O (stereo not given),1,40µM*,5,12%
O=C(O)c1cc(-c2ccc(-c3ccc(F)cc3)o2)nc2ccccc12,-23,3.5µM*,?,?
CCOc1cccc(C(=O)NC(=S)Nc2cccc(NC(=O)c3ccccc3Cl)c2)c1,-4,14%,23,8.2µM*
CC(C)(C)OC(=O)N1CCC[C@H]1C(=O)N/N=C/c1cccc2cccnc12,1,45µM*,13,-4%
Cc1ccc(NC(=O)c2ccc([N+](=O)[O-])o2)cc1S(=O)(=O)N1CCOCC1,-3,15%,-91*,?
CCC(C)c1ccc(S(=O)(=O)N2CCN(C(=O)COc3ccc4c(C)cc(=O)oc4c3)CC2)cc1 (stereo not given),4,1%,13,8.2µM*
O=C(CNCc1cccnc1)Nc1cc(C(F)(F)F)ccc1N1CCOCC1,5,56µM*,-2,-14%
O=C(O)COc1ccccc1/C=N/NC(=O)c1ccncc1,nt,50µM*,nt,nt
CC1(C)CC(=O)C2=C(C1)NC1=C(C(=O)c3ccccc31)C2c1ccccc1 (stereo not given),4,0%,-6,26µM*
CCOC(=O)c1c(C)[nH]c(C(=O)OCC(=O)N2CCN(S(=O)(=O)c3ccc(C)cc3C)CC2)c1C,nt,nt,-3,13µM*
COc1ccc(NC(=S)NCCCN2CCCC2=O)c(OC)c1,0,40µM*,5,10%
COc1ccc(S(=O)(=O)N(CCO)c2ccccc2CN(C)C/C=C/c2ccc(Cl)cc2)cc1,nt,-28%,nt,nt
C=CCS(=O)(=O)N1CCCC(Cc2ccccc2C)(C(=O)OCC)C1 (stereo not given),-4,19%,11,2%
CCN1CCN(c2ncnc3scc(-c4ccc(C)cc4)c23)CC1,0,13%,23,?
COCC(=O)N1CCC2(CCN(Cc3ccncc3)CC2)CC1,-2,41%,nt,nt
C[C@H](C[C@H](N)C(=O)O)C(=O)O,3,-8%,nt,nt
CCOc1ccc(NC(=O)CN(C)C(=O)c2ccc3c(c2)C(=O)N(CCC(C)C)C3=O)cc1OCC,-1,7%,2,-26%
COC(=O)[C@@]1(Cc2ccc(OC)cc2)[C@H]2c3cc(C(=O)N4CCCC4)n(Cc4ccsc4Br)c3C[C@H]2CN1C(=O)c1ccccc1,0,10%,nt,nt
CC(C)(C)OC(=O)C[C@@H]1C/C=C\C[C@H](CC(=O)N(CCO)Cc2ccccc2)C(=O)N[C@H](Cc2ccccc2)COC1=O,nt,nt,-12,?
CCC(C)(C)c1ccc(OCCCC[n+]2cccc(C)c2C)c(C(C)(C)CC)c1,0,45µM*,-19,2.6µM*
COc1ccc(CCNC(=O)c2sc3nc4n(c(=O)c3c2C)CCC4)cc1,nt,nt,13,?
COc1cc2cc(CN(Cc3cccs3)C(=S)Nc3ccc(C)cc3)c(=O)[nH]c2cc1OC,0,1%,11,5.2µM*
CN1CC(=O)N/C1=N\C(=O)Nc1ccc(O)cc1,0,?,16,-3%
CN(c1ccccc1)S(=O)(=O)c1ccc(NC(=O)c2ccccc2)cc1,0,9%,-10,?

# Compound activity: PubChem, National Center for Advancing Translational Sciences (NCATS)
